Screening data from PubChem BioAssay.
MCF10A rereplic = DNA re-replication induction in MCF 10a cells; MCF 10A DNA re-replication, Hoechst nuclear intensity, 48 h; Potency, µM (doses to about 46.1 µM), for the others: top-dose activity, positive = re-replication, usual class: activators; 350,000 tested, 2.9% active; further: potency means the concentration at half of the fitted maximal effect; % of control where 0% means no effect; nearly all actives have a fitted effect of over 50% in size
ATXN2 expr inh = ATXN2 expression inhibition; HEK-293 ATXN2-luciferase reporter, luminescence, 24 h; Potency, µM (doses to about 57 µM), without a hit: at the top dose activity change, negative = inhibition, actives largely listed as inhibitors; 360,000 tested, 0.72% active; further: potency means the concentration at half of the fitted maximal effect; on the % scale 0 is the no-effect control and ±100 the full control effect; nearly all actives have a fitted effect of over 55% in size
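ATXN2-luciferase reporter cells (luciferase flanked by upstream and downstream ATXN2 gene portions) were treated 24 h at 37 °C with compounds at up to 57 uM. SteadyGlo luminescence gave expression; GF-AFC fluorescence gave viability.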
SW480 rerep = DNA re-replication induction in SW480 cells; AID 624297; Potency, µM (series often up to 46.1 µM), without a hit: at the highest dose re-replication activation, actives largely listed as activators; SW480 DNA re-replication, Hoechst DNA content imaging, 48 h; 340,000 tested, 1.8% active; further: potency means the concentration at half of the fitted maximal effect; % of control where 0% means no effect; nearly all actives have a fitted effect of over 55% in size
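Image-based DNA-content assay: after two days of treatment, nuclei were labelled with the DNA dye Hoechst and imaged, and hits were compounds raising the count of nuclei showing high fluorescence intensity.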
ATXN viability = viability counter-screen for ATXN expression inhibitors | AID 651635 | Potency, µM (series often up to 56.7 µM), hits mostly cytotoxic | S2 cells (HEK-293 line with an ATXN2-luciferase reporter) viability, CellTiter-Fluor protease fluorescence, 24 h | 400,000 tested, 0.49% active; further: potency means the concentration at half of the fitted maximal effect; nearly all actives have a fitted effect of over 40% in size
IL1B secr inh = blocks inflammasome-driven IL-1 beta release; activity change, % at 57.5 µM; THP-1 LPS/ATP IL-1B secretion, AlphaLISA, 16 h; active compounds read low; 360,000 tested, 4.7% active; in the data active means activity change below about -50%; inconclusive means mostly about -30% to -49%; further: on the % scale 0 is the no-effect control and ±100 the full control effect
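THP-1 cells pretreated 1 hr with compounds (up to 57.5 uM final), then stimulated with LPS (250 ng/mL final) plus ATP (1.25 mM final); secreted IL-1B measured by AlphaLISA after 16 hr, decreased signal indicating inhibition.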
PINK1 expr mod = modulators of PINK1 expression; 410,000 tested, 0.2% active; Potency, µM (doses to about 76.6 µM), for the others: at the highest dose activation (PINK1 increase), usual class: activators; PINK1 immunofluorescence, high-content cytometry, 24 h; active means well fitted activation curve with a large enough effect; inconclusive means small, poorly fitted or top-dose-only effect; cell line not stated here; further: potency means the concentration at half of the fitted maximal effect; % of control where 0% means no effect; nearly all actives have a fitted effect of over 65% in size
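Stable cell line treated 24 h with compounds at 5 concentrations (CCCP controls), then fixed and immunostained for PINK1 plus nuclear and cell stains; PINK1 immunofluorescence quantified by laser-scanning microplate cytometry.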
The depositor's hits bear a star; i = inactive; ? = inconclusive; · = no result given; ! = not active in a repeat; [ ] = remark or other dose. Most compounds without a hit are left out; they make up all but 7.1% or so of the library. Unless noted, the call rests on the fitted dose curve; in most records, active means well fitted curve in the direction sought with a large enough effect; inconclusive means small, poorly fitted or top-dose-only effect, or another doubt; inactive means no such curve, though single readings can be large; an effect the other way counts as inactive or inconclusive.

SMILES	MCF10A rereplic	ATXN2 expr inh	SW480 rerep	ATXN viability	IL1B secr inh	PINK1 expr mod
C/C(=C\c1ccc(N(C)C)cc1)[N+](=O)[O-]	2.59µM*	31.6µM*	5.8µM*	·	-106.6*	-7.3%[38.3 µM]
CC1=CC2OC3CC4OC(=O)C=CC=CC(C(C)O)OCC(O)C5(C)OC5C(=O)OCC2(CC1O)C4(C)C31CO1 (stereo not given)	16.0%	0.112µM*	15.1%	?	-116.5*	-1.1%
CCOc1ccc(C=C2C(=O)NC(=S)NC2=O)cc1OCC	1.7%	-8.1%	12.0%	i	5.0	-0.4%
CCN(CC)Cc1nccn1-c1ccc([N+](=O)[O-])cc1C(=O)c1ccccc1Cl	·	-12.8%	·	?	·	·
Clc1cccc(/C=N\Nc2nccs2)c1	5.8µM*	1.6%	-1.9%	i	2.3	-1.2%
Cc1ccc(S(=O)(=O)N(CC(=O)NCCSc2ccc(Cl)cc2)c2ccccc2C)cc1	·	-21.6%	·	?	·	0.7%
COc1ccc(CNCCc2c[nH]c3ccccc23)c(OC)c1OC	-16.8%	-22.2%	-13.0%[1.84 µM]	i	-58.1*	0.7%
CCc1cccc(C)c1N(C(=O)CCl)C(C)COC (stereo not given)	·	·	·	·	·	-2.0%
C#C[C@]1(O)C=C[C@@H]2[C@@H]3CCC4=CC(=O)CC[C@@H]4[C@H]3CC[C@@]21CC	·	9.5%	·	·	·	·
O=c1[nH]c2ccccc2n1C1CCN(C(c2cccc3ccccc23)c2nnnn2-c2ccc3c(c2)OCCO3)CC1 (stereo not given)	·	-22.1%	·	?	-26.4	0.1%
Cc1ccc(N2C(=O)NC(=O)/C(=C\c3ccoc3)C2=O)cc1	?	30.8%	25.3%	i	3.4	2.9%
C[C@H](CO)N1C[C@H](C)[C@@H](CN(C)Cc2ccc(-c3ccccc3)cc2)Oc2c(NC(=O)c3ccncc3)cccc2C1=O	?	?	17.6%	?	-21.8	0.9%
CCc1cc(=O)oc2c(C)c(OCC(=O)N3CCC[C@@H]3C(=O)O)ccc12	-11.0%	9.6%	-0.8%	i	12.8	0.6%
O=C(O)CSCC(=O)N(Cc1ccccc1)c1nc(-c2ccccc2)c(-c2ccccc2)s1	?	-9.9%	11.7%	i	15.2	-0.9%
C[C@H]1CN([C@@H](C)CO)C(=O)c2cc(-c3cccnc3)cnc2O[C@H]1CN(C)Cc1ccc(Oc2ccccc2)cc1	·	-26.3%	·	?	-4.2	-0.4%
CCCC(=O)NC1=C(N2CC2)C(=O)C(NC(=O)CCC)=C(N2CC2)C1=O	?	-39.1%	2.31µM*	i	1.7	-2.7%
COCCCn1c(-c2ccc(OC)cc2)cc(C(=O)NC2CCCCCCC2)c1C	?	-14.7%	?	i	-52.5*	?
CCOC(=O)CCCc1cc[c]([Sb](=[O])([OH])[OH])cc1	·	·	·	·	·	-0.7%
Cc1ccc2cc(C=C(C#N)C#N)c(Cl)nc2c1	7.31µM*	-6.7%	?	i	-96.4*	2.4%
COc1ccc(OC)c(N2C(=O)NC(=O)/C(=C/c3ccc([N+](=O)[O-])s3)C2=O)c1	-8.2%	18.4%	-12.8%	i	-73.2*	0.6%
C[C@H]([C@H](O)CCC(C)(C)O)[C@H]1CC[C@@]2(O)C3=CC(=O)[C@@H]4C[C@@H](O)[C@@H](O)C[C@]4(C)[C@@H]3CC[C@]12C	·	8.1%	·	·	·	·
Cc1ccc(NC(=O)Nc2ccc3nc(N4CCN(C)CC4)cc(C)c3c2)cc1F	·	16.4%	·	?	·	10.1%
Cc1ccc(CNC(=O)C(=O)NCC(c2cccnc2)N2CCN(c3ccc(F)cc3)CC2)cc1 (stereo not given)	·	?	·	i	·	0.5%
CN(C)c1ccc(C=C2C(=O)NC(=S)NC2=O)cc1	?	?	?	·	-102.2*	-1.8%
COC[C@@H](NC(C)=O)C(=O)NCc1ccccc1	·	-1.4%	·	i	·	·
CC(O)C1C=CC=CC(=O)OC2CC3OC4C5OC5(C)C(O)CC4(COC(=O)C(O)C(C)CCO1)C2(C)C31CO1 (stereo not given)	?	?	1.84µM*	?	-100.4*	-7.2%
CN1CC=C2C(C#N)=C(N)C(C#N)(C#N)C(c3ccncc3)C2C1 (stereo not given)	41.7%	-7.9%	?	i	-3.9	25.1µM*
C[C@]12COC(=O)C[C@@H]1CC[C@@H]1[C@H]2CC[C@@]2(C)[C@H]1CC[C@]2(C)O	·	5.1%	·	·	·	·
CCCCCCOc1ccc(C(=O)n2cnc(N)n2)cc1	23.1µM*	10.7%	-3.6%	i	15.7	-2.7%[38.3 µM]
N[C@@H](Cc1cc(Br)c(O)c(Br)c1)C(=O)O	18.4µM*	·	-13.4%	·	·	·
